Experimental data: PubChem BioAssay AID2544 (Sanford-Burnham Center for Chemical Genomics, 2010)
The campaign covered roughly 330,000 compounds. About 390 (0.12%) were called active.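 Rule for the calls: active = inhibition reaching a set limit with compound at 10 µM in the primary screen (cut at about 35% in these data); inactive = the rest.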 Only a selection was taken, and actives are over-represented in it overall.

The compounds below were run against Intestinal-type alkaline phosphatase (Homo sapiens) (UniProt P09923) (assay: human IAP inhibitors, primary screen, biochemical, luminescence, uHTS (AID 2544;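 note: plate controls were DMSO wells with enzyme for no effect and no-enzyme buffer wells for full effect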)). Conditions: purified IAP, CDP-Star luminescence, 30 min; at 10 µM; stronger effect = higher value.
Sequence of Intestinal-type alkaline phosphatase (Homo sapiens) (P09923 whole entry, looked up): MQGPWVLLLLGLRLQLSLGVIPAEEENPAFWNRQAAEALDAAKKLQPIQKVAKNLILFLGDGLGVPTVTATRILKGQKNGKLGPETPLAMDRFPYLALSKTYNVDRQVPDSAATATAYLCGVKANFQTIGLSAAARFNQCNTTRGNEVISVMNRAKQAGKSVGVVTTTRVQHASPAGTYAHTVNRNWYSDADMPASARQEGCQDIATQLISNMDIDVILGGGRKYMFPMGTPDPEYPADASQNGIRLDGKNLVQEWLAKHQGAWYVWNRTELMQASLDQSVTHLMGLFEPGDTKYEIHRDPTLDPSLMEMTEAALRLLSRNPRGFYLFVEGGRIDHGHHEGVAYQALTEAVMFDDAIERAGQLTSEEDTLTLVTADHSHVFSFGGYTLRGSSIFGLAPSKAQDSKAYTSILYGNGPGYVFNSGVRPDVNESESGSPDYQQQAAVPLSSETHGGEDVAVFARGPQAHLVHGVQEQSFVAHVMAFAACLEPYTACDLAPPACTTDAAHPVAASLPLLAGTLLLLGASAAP

SMILES	inhibition
CC(Sc1cccc[n+]1[O-])C(=O)Nc1cccc(S(=O)(=O)N2CCOCC2)c1 (stereo unspecified)	-16.4% (inactive)
FC(F)(F)c1ccnc(Oc2ccc(C3=NCCS3)cc2)c1	10.4% (inactive)
Cc1ccc(-n2ncc3c(Nc4cccc(C(=O)O)c4)ncnc32)cc1	17.6% (inactive)
O=C(NC1=NCCS1)[C@H](Cc1ccccc1)N1C(=O)c2ccccc2C1=O	4.4% (inactive)
CN(CC(=O)Nc1cccc(F)c1)C(=O)C1CC(=O)N(CCc2ccccc2)C1 (stereo unspecified)	2.5% (inactive)
COc1ccc(C2=Nc3cc(C)ccc3OC2)cc1	41.5% (active)
Cc1ccc2occ(/C=N/NC(=O)c3ccccc3C)c(=O)c2c1	13% (inactive)
COc1cccc(CN(C)CC2CCCN(CCc3ccc(Cl)cc3)C2)c1OC (stereo unspecified)	-36.9% (inactive)
Cc1cc(C(F)F)nn1CC(=O)NC1CCCCCC1	14% (inactive)
O=C(NCCCc1ccccc1)C1CCC(CNc2c(N3CCCCC3)c(=O)c2=O)CC1 (stereo unspecified)	-6.9% (inactive)
Cc1cccc(-c2nnc(SCC(=O)O)n2Cc2ccccc2)c1	-16.7% (inactive)
COc1cc([N+](=O)[O-])ccc1NC(=S)N1CCN(c2ccccn2)CC1	6.4% (inactive)
O=C(Nc1cc(S(=O)(=O)N2CCOCC2)ccc1OCC(F)(F)F)c1ccc(N2CCCC2=O)cc1	2.5% (inactive)
COc1cccc(CNS(=O)(=O)c2ccc3c(c2)CC(C)N3C(=O)C2CCC2)c1 (stereo unspecified)	4.9% (inactive)
COc1ccc(/C=C2\N=C3CCCN3C2=O)cc1	7.3% (inactive)
Cc1ccc(N=C2SCCCN2C(=O)c2cccc(N3C(=O)CCC3=O)c2)cc1Cl	-21.5% (inactive)
CCN(C(=O)COC(=O)c1cc(S(=O)(=O)N2CCc3ccccc32)ccc1OC)C1CCS(=O)(=O)C1 (stereo unspecified)	8.6% (inactive)
Cc1ccc2cccc(S(=O)(=O)N3CCN(c4ccccc4F)CC3)c2n1	22.1% (inactive)
CC1O[C@@H](OC2C(O)C(C)O[C@H](OC(=O)[C@]34CCC(C)(C)C[C@H]3C3=CCC5[C@@]6(C)CC(O)C(O[C@@H]7OC(CO)C(O)[C@@H](O)[C@@H]7O)[C@@](C)(C(=O)O)C6CC[C@@]5(C)[C@]3(CO)CC4)C2O[C@H]2OC(C)[C@@H](O[C@@H]3OCC(O[C@@H]4OC(CO)C(O)[C@H](O)C4O)[C@@H](O)[C@@H]3O)[C@H](O)C2O)C(O)C(O)C1O (stereo partly specified)	-8.3% (inactive)
COc1ccc(C(C(=O)NC(C)(C)C)N(C(=O)Cn2nnc3ccccc32)c2ccc(C(C)=O)cc2)cc1O (stereo unspecified)	-15.8% (inactive)
O=c1[nH]c(/C=C\c2cccc(C(F)(F)F)c2)nc(O)c1[N+](=O)[O-]	-10.6% (inactive)
CCOC(=O)c1ccc(NC(=O)CCn2c(=O)oc3ccccc32)cc1	-9.6% (inactive)
CCCC1C(c2ccccc2)C(C#N)(C#N)C2(C#N)CC1(N)NC2=O (stereo unspecified)	-3.9% (inactive)

SMILES	inhibition
CCN(C(=O)COC(=O)Cc1c(F)cccc1Cl)c1c(N)n(Cc2ccccc2)c(=O)[nH]c1=O	-9.2% (inactive)
CCN(CC(=O)Nc1ccc2c(c1)OCCO2)Cc1cc(=O)oc2cc(C)c(C)cc12	5% (inactive)
CC1CN/C(=C\C(=O)c2ccc(Br)cc2)C(=O)N1 (stereo unspecified)	-17% (inactive)
CN=C1SC(CC(=O)Nc2ccc(C(=O)O)cc2)C(=O)N1C (stereo unspecified)	15.6% (inactive)
CC(C)Oc1c(Br)cc(Br)cc1/C=N/NC(N)=S	14.7% (inactive)
c1csc(-c2nnc(COc3ncnc4sccc34)o2)c1	13.5% (inactive)
Cc1ccc(OCCNC(=O)CNC(=O)c2ccc(C)c(C)c2)cc1	-7.8% (inactive)
CC1C(=O)C(C)C(c2ccc(O)cc2)NC1c1ccc(O)cc1 (stereo unspecified)	4.6% (inactive)
CC(C)(C)OC(=O)N1CCC(NC(=O)c2[nH]cnc2C(=O)N[C@@H](Cc2ccccc2)C(=O)OCc2ccccc2)CC1	-35.2% (inactive)
CCOCc1nnc(NC(=O)CCS(=O)(=O)Cc2ccccc2)s1	-9.2% (inactive)
Cc1ccc(CN2CCN(Cc3cccc(C)n3)CC2CCO)cc1 (stereo unspecified)	4.3% (inactive)
COc1cccc(CNS(=O)(=O)c2ccc3c(c2)N(C(C)=O)CCS3)c1	38.6% (active)
O=C(O)C1=CCCN(CCON=C(c2ccccc2)c2ccccc2)C1	-0.4% (inactive)
CC1(C)NC(=O)N(CCCCSc2ccc(Cl)cc2)C1=O	-0.2% (inactive)
Cc1ccc(-n2c(C)nnc2SCC(=O)NC2CC2)cc1	-12.6% (inactive)
Cc1c(Cl)cccc1NC(=O)[C@@]1(CC(=O)O)CC(/C=C/c2ccccc2)=NO1	11% (inactive)
CCOCCCN(C(=O)Cn1nnc(-c2ccc(OC)c(OC)c2)n1)C(CC)C(=O)NC1CCCC1 (stereo unspecified)	-21.9% (inactive)
CCC(C)C(=O)Nc1ccccc1N1CCN(c2ccc(F)cc2)CC1 (stereo unspecified)	42.4% (active)
C/C(Cc1ccccc1)=N\NC(=O)CNC(=O)c1ccc2c(c1)OCCO2	1.8% (inactive)
Cn1c(=O)c2c(nc(N/N=C/c3cccs3)n2Cc2ccc(Br)cc2)n(C)c1=O	-142% (inactive)
O=C(CSc1nnc(CNC(=O)c2ccc(F)cc2)o1)Nc1ccc2c(c1)OCO2	-13.1% (inactive)
Cc1cc(C)nc(-n2ncc3c2CC(c2ccc(C(C)C)cc2)CC3=O)n1 (stereo unspecified)	3.4% (inactive)
O=C(CSc1nccn1-c1cccc(F)c1)NC1CCCC1	2.7% (inactive)

SMILES	inhibition
CCCc1cc(C(=O)N2CCCC(CO)(CCCc3ccccc3)C2)n(C)n1 (stereo unspecified)	-5.7% (inactive)
NC(N)=Nc1nc2ccc(Br)cc2c(=O)[nH]1	-7.7% (inactive)
COc1ccccc1C(CNC(=O)c1ccc(C)c(S(=O)(=O)N2CCCCC2)c1)N(C)C (stereo unspecified)	-3.4% (inactive)
CCOC(=O)c1cc2c(nc1NC(=S)Nc1ccccc1)CC(C)(CC)OC2 (stereo unspecified)	-6.3% (inactive)
O=C(CN1CCC(NC(=O)C2CC2)CC1)Nc1ccccc1[N+](=O)[O-]	1.9% (inactive)
CC(=O)Nc1ccc(S(=O)(=O)NCC(=O)OCC(=O)c2ccc[nH]2)cc1	5.4% (inactive)
O=C1N(c2ccc(Cl)cc2)C(c2ccc(Cl)cc2)N2CCCN12 (stereo unspecified)	0.2% (inactive)
COc1ccc([N+](=O)[O-])cc1C1NN=C(c2cccc3ccccc23)S1 (stereo unspecified)	-10.4% (inactive)
Cc1cc(NC(=O)C(C)N2C(=O)c3ccccc3S2(=O)=O)no1 (stereo unspecified)	-15.1% (inactive)
CCOC(=O)c1cn[nH]c1NC(=S)Nc1ccccc1	60.8% (active)
O=C(NCCN1CCOCC1)[C@H](Cc1ccccc1)N1C(=O)c2ccccc2C1=O	41.1% (active)
CCOC(=O)c1[nH]cnc1C(=O)NC1CCCCC1	-28.7% (inactive)
CCN(Cc1ccccc1)S(=O)(=O)c1cc(C(=O)O)ccc1OC	-17.1% (inactive)
CC(C)(C)C(=O)N(Cc1ccccc1)c1ccccn1	-10.9% (inactive)
O=C(O)CCn1c(O)c(C=C2N=c3ccccc3=N2)sc1=S	-32.1% (inactive)
CS(=O)(=O)c1sc(C(=O)NC(=S)Nc2ccc(OC(F)(F)F)cc2)c2c1C=CCC2	-34.5% (inactive)
CC(=O)Nc1ccc(S(=O)(=O)N2CCN(S(=O)(=O)c3cccs3)CC2)cc1	1.1% (inactive)
O=C(CC(Cc1ccccc1)C(=O)O)NCCc1ccc2c(c1)OCO2 (stereo unspecified)	-65.3% (inactive)
CN1C=CC=C/C1=C1\SC(=S)N(Cc2ccccc2)C1=O	-4.6% (inactive)
CN(C)/C=C1\C=C(c2ccccc2)OC1=O	0.7% (inactive)
CCc1ccccc1NC(=S)N(CCN1CCCCCC1)Cc1ccco1	-3.8% (inactive)
Cc1csc(NC(=O)CSc2nc(=O)n(CCCN(C)C)c3c2CCC3)n1	6.4% (inactive)
CC1(C)OC(=O)C(=CNC(CO)C(=O)O)C(=O)O1 (stereo unspecified)	4.1% (inactive)

SMILES	inhibition
Cc1c(C(=O)NNC(=O)c2ccncc2)oc2ccccc12	-50.2% (inactive)
CC1(C)O[C@@H]2[C@H](O1)[C@@H](COS(=O)(=O)O)O[C@H]2n1cnc2c(=O)[nH]cnc21	-9% (inactive)
Cc1cccn2c(=O)nc(SCC(=O)NCc3ccccc3Cl)nc12	-1.6% (inactive)
COc1ccc(CNC(=O)c2c[nH]c3c(OC)cc(OC)cc3c2=O)cc1	-24.3% (inactive)
COc1ccc(Nc2cc(=O)n(-c3ccccc3)c3c2c(=O)n(C)c(=O)n3C)cc1	3.3% (inactive)
CSc1ccc(CNC(=O)c2ccc(NC(=O)C3=CSCCO3)cc2)cc1	17.2% (inactive)
COc1cc(/C=C2/SC(=S)N(Cc3ccccc3)C2=O)cc(OC)c1O	39.3% (active)
Cc1cc(C)c(SCCc2ccncc2)c(C)c1	-12.6% (inactive)
Cc1cc([N+](=O)[O-])nn1CCCC(=O)Nc1cccnc1Cl	6.1% (inactive)
O=c1c(/C=N/O)coc2ccc(Cl)cc12	54.1% (active)
COc1ccc(C(C#N)N2N=C(C)CC2(C)C)cc1 (stereo unspecified)	-6.2% (inactive)
COc1ccc(CNC(=O)CSc2n[nH]c(N)n2)cc1OC	5.7% (inactive)
Cc1ccc(S(=O)(=O)CCC(=O)OCC(=O)N(C)C2CCS(=O)(=O)C2)cc1 (stereo unspecified)	-12.8% (inactive)
COc1ccccc1C(=O)N(C1=NC(C)CS1)c1ccc(Cl)cc1 (stereo unspecified)	-3% (inactive)
COc1cc2c(cc1OC)C(C(=O)NCc1ccco1)C1c3ccccc3CCN1C2=O (stereo unspecified)	-2.9% (inactive)
Cn1cnnc1Sc1ccc(S(C)(=O)=O)cc1[N+](=O)[O-]	-11.6% (inactive)
COc1ccc(CN2CCC(c3nc4ccc(Cl)cc4[nH]3)CC2)cc1	-27.1% (inactive)
COc1ccccc1C(=O)OCC(=O)Nc1cccc(S(=O)(=O)NC2=NCCCCC2)c1	19.2% (inactive)
Cc1nc(-c2ccc(F)cc2)c(CC(=O)Nc2cc(S(=O)(=O)N3CCCCC3)ccc2C)s1	-13.3% (inactive)
N#C/C(=C\c1ccc(O)c(O)c1)C(=O)NCc1ccccc1	37.4% (active)
Cc1c(C=O)c2ccccn2c1C(=O)c1ccncc1	35.9% (active)
c1ccc(-c2nnc3n2NC(c2ccc4c(c2)OCO4)S3)cc1 (stereo unspecified)	-10.6% (inactive)
